From PMC7862700, “An all-to-all approach to the identification of sequence-specific readers for epigenetic DNA modifications on cytosine”

What was measured:
Assay in all cases: DAPPL (digital affinity profiling via proximity ligation, sequencing); 10 mM Tris-HCl pH 7.5, 50 mM NaCl, 1 mM DTT, 4% glycerol, room temperature, 30 min; GST-TFs on glutathione beads, 16-mer random dsDNA library, 0.1% formaldehyde crosslink after washing; high values mean tight binding
Details in all cases: protein: recombinant; tags: N-terminal GST; dsDNA, one strand shown
FLI1 = target: T1, FLI1 (Homo sapiens, UniProt Q01543 1-452)
T1 sequence: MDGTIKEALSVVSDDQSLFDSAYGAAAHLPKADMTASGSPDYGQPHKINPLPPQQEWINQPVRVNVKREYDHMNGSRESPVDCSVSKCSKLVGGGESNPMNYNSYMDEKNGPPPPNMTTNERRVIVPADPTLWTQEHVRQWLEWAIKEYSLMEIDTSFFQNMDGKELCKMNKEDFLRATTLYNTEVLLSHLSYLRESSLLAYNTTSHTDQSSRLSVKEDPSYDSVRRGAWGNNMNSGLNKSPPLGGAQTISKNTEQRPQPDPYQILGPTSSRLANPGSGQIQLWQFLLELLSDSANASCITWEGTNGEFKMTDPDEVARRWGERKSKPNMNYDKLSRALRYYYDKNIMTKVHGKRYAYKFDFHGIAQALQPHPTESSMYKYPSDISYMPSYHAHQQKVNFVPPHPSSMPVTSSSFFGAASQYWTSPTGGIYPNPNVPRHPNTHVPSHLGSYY
Outline: (§1)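 Binding signal is defined as a hexamer's read frequency for one factor over its frequency for the tag-only sample. To obtain reads, GST-fused human transcription factors were expressed in yeast, captured on glutathione beads, barcoded with DNA and pooled with that sample. Pools met 200 nmole of a 16-mer random double-stranded DNA library in Tris/NaCl/DTT/glycerol buffer for 30 min at room temperature before washing, 0.1% formaldehyde crosslinking, proximity ligation (BsaI/T4 ligase, 1 h, 37 °C), PCR and Illumina NextSeq500 sequencing.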

ELK1 = target: T2, ELK1 (Homo sapiens, UniProt P19419 1-428)
T2 sequence: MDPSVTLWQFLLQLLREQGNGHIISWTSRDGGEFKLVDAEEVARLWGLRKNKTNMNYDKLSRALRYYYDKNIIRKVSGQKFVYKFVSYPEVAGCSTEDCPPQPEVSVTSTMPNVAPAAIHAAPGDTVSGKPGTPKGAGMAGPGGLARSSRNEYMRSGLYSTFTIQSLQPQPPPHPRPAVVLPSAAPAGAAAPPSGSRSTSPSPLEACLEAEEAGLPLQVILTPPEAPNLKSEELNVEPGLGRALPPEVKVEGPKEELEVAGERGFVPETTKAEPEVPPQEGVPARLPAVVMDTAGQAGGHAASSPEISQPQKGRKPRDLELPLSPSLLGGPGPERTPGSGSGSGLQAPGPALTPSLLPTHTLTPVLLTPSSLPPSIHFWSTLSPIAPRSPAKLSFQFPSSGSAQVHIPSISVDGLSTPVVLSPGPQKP
Outline: as §1

GABPA = target: T3, GABPA (Homo sapiens, UniProt Q06546 1-454)
T3 sequence: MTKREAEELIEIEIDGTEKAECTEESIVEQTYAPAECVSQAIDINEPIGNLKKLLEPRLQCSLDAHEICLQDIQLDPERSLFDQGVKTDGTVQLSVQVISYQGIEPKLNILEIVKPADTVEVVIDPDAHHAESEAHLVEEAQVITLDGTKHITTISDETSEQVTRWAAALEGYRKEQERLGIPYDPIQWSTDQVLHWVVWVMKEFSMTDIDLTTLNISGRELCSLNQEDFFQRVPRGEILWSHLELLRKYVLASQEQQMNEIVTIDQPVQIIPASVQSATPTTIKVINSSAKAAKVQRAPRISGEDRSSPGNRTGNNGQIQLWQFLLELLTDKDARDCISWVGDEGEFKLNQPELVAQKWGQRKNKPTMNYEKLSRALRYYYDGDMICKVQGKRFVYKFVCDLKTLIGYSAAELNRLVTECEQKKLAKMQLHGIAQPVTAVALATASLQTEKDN
Outline: as §1

ERG = target: T4, ERG (Homo sapiens, UniProt P11308 1-479)
T4 sequence: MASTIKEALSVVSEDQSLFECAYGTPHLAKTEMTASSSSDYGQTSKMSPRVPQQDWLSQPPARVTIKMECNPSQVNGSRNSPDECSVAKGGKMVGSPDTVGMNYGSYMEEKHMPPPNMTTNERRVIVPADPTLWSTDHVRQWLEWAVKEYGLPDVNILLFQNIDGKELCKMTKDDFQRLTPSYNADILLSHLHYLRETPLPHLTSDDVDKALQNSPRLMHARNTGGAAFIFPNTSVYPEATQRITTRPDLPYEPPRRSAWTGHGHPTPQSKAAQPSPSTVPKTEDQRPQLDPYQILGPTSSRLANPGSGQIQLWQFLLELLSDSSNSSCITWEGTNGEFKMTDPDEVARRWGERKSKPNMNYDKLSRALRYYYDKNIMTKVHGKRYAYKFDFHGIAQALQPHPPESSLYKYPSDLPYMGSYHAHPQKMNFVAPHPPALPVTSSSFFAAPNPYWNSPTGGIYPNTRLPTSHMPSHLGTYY
Outline: as §1

ELF1 = ELF1 (Homo sapiens, UniProt P32519 1-619)
ELF1, sequence (P32519 whole entry): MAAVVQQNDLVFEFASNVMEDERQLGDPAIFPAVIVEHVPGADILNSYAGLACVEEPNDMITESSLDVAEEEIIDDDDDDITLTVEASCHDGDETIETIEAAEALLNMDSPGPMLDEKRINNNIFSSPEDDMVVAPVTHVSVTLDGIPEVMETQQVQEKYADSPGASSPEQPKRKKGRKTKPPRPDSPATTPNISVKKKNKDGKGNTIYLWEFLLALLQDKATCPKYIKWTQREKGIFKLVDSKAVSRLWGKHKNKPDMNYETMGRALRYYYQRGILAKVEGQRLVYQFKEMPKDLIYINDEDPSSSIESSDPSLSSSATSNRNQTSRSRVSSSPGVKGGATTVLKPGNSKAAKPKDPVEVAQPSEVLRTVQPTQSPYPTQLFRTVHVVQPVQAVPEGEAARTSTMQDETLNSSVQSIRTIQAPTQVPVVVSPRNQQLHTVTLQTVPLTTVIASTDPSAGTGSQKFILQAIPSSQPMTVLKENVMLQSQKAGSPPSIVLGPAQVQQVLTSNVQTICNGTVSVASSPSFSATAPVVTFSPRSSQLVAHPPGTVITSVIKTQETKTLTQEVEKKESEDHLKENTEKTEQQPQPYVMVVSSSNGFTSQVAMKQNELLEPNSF
Outline: as §1

EHF = target: T5, EHF (Homo sapiens, UniProt Q9NZC4 1-300)
T5 sequence: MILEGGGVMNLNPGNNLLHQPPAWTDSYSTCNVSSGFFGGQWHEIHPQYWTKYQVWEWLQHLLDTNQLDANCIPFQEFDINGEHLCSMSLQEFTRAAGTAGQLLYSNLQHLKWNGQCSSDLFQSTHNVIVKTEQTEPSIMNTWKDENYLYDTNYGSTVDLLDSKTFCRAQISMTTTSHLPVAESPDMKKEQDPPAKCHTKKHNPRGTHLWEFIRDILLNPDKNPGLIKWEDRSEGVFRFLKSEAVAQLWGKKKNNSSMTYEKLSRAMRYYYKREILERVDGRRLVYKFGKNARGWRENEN
Outline: as §1

SPI1 = SPI1 (Homo sapiens, UniProt P17947 1-270)
Outline: as §1

SPIB = SPIB (Homo sapiens, UniProt Q01892 1-262)
SPIB, sequence (Q01892 whole entry): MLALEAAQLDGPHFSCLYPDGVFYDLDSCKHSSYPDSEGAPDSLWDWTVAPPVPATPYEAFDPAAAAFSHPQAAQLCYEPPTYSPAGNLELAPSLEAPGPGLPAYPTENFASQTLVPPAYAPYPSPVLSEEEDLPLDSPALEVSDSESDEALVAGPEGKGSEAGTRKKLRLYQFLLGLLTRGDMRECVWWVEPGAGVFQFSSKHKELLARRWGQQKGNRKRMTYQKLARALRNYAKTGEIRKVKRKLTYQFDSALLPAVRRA
Outline: as §1

ELK3 = target: T6, ELK3 (Homo sapiens, UniProt P41970 1-407)
T6 sequence: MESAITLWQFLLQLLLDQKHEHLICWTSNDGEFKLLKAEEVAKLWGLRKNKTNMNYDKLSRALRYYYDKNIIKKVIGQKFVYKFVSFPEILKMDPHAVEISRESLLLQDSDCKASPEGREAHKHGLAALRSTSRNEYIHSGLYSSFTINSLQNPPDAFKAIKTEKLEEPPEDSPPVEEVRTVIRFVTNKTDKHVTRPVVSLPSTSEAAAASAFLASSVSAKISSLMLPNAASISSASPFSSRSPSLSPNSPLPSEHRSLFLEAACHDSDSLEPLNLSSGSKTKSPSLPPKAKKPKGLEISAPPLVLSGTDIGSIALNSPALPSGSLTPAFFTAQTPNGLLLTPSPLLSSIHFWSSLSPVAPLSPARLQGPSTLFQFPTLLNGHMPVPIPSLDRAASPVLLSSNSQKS
Outline: as §1

ETV5 = ETV5 (Homo sapiens, UniProt P41161 1-510)
ETV5, sequence (P41161 whole entry): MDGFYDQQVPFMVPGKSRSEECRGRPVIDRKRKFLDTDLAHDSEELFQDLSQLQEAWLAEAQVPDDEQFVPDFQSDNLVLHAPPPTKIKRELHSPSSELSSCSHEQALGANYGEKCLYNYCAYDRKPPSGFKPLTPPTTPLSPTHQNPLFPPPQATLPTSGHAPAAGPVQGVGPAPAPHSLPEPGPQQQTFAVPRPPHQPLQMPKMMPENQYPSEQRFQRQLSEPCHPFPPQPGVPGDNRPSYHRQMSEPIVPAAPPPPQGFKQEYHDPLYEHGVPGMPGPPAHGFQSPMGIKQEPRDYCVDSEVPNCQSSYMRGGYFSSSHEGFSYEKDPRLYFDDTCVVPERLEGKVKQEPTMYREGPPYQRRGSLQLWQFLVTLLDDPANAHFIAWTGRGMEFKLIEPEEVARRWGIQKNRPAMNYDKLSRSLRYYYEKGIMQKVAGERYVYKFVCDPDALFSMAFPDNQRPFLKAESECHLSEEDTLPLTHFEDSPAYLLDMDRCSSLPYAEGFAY
Outline: as §1

In the case of CATTGT, the binding signal (FLI1) is reported as 1.2 fold enrichment (6-mer frequency, TF over GST control), the binding signal (ELK1) is reported as 1.14 fold enrichment (6-mer frequency, TF over GST control) and the binding signal (GABPA) is reported as 1.19 fold enrichment (6-mer frequency, TF over GST control). For the same sequence, the binding signal (ERG) was 1.12 fold enrichment (6-mer frequency, TF over GST control), the binding signal (ELF1) was 1.1 fold enrichment (6-mer frequency, TF over GST control) and the binding signal (EHF) was 1.14 fold enrichment (6-mer frequency, TF over GST control). The binding signal (SPI1) was 1.04 fold enrichment (6-mer frequency, TF over GST control), the binding signal (SPIB) was 1.04 fold enrichment (6-mer frequency, TF over GST control) and the binding signal (ELK3) was 1.08 fold enrichment (6-mer frequency, TF over GST control). The binding signal (ETV5) was 1.19 fold enrichment (6-mer frequency, TF over GST control).
